# Screening data: PubChem, National Center for Advancing Translational Sciences (NCATS)
# The list is not random: actives were taken first. Their share in the collection is about 9.5%.
# Tau fibril ThT = blocks human tau fibril formation measured by thioflavin T; AID 1460; P10636; Potency, µM (top dose mostly 57.4 µM), hits mostly inhibitors; recombinant tau K18 P301L, heparin-induced fibrillization, ThT fluorescence; 270,000 tested, 2.1% active; also: nearly all actives have a fitted effect of over 55% in size
# Target sequence (P10636 561-689 P618L limits assumed): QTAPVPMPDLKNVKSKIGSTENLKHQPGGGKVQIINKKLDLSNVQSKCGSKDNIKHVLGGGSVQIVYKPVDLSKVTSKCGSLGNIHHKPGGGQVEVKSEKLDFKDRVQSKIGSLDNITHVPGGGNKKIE
#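 In this qHTS, human K18 P301L tau is incubated with compound and heparin for 6 hr at 37 C, and Thioflavin T fluorescence then reports fibril load.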
# ALDH1A1 inh = inhibitors of human aldehyde dehydrogenase 1A1; P00352; Purified ALDH1A1, NADH fluorescence, propionaldehyde substrate; 220,000 tested, 7.3% active; Potency, µM (series often up to 75.3 µM), most hits filed as inhibitors; AID 1030; active = well fitted inhibition curve with a large enough effect, not every such curve was filed as active; inconclusive = small, poorly fitted or top-dose-only effect, or another doubt; inactive = no such curve, though single readings can be large or run the other way
# Tau fluor counter = counter-screen for tau fibril formation inhibitors. tau K18 P301L (four-repeat tau fragment) Alexa594 fluorescence, heparin fibrillization. Potency, µM (titrated, usually from 57.7 µM). 280,000 tested, 0.93% active. AID 1463; also: nearly all actives have a fitted effect of over 55% in size
#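 Human K18 P301L tau (15 uM unlabeled plus 0.24 uM Alexa 594-labeled, final) in 100 mM sodium acetate pH 7 was mixed with compound and 20 uM heparin and incubated 6 hr at 37 C.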
# HPGD block = HPGD (human) dehydrogenase inhibition; purified HPGD, NADH fluorescence kinetic, PGE2 substrate; Potency, µM, hits mostly inhibitors; 150,000 tested, 4.3% active; active = well fitted inhibition curve with a large enough effect, not every such curve was filed as active; inconclusive = small, poorly fitted or top-dose-only effect, or another doubt; inactive = no such curve, though single readings can be large or run the other way
#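 20 nM HPGD preincubated 15 min at room temperature with compound in 50 mM Tris-HCl pH 8, 0.01% Tween 20. Started with 1 mM NAD+ and 30 uM prostaglandin E2; NADH fluorescence (360/450 nm) read 5 times over 30-s intervals, last minus first.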
# NPSR antagonist = antagonists of human neuropeptide S receptor cAMP signaling | Q6W5P4 | CHO-NPSR cells, cAMP TR-FRET, antagonist mode | Potency, µM (highest dose often 38.3 µM), hits mostly inhibitors | 220,000 tested, 1% active | AID 1461; also: nearly all actives have a fitted effect of over 50% in size
# Target sequence (Q6W5P4 whole entry, looked up): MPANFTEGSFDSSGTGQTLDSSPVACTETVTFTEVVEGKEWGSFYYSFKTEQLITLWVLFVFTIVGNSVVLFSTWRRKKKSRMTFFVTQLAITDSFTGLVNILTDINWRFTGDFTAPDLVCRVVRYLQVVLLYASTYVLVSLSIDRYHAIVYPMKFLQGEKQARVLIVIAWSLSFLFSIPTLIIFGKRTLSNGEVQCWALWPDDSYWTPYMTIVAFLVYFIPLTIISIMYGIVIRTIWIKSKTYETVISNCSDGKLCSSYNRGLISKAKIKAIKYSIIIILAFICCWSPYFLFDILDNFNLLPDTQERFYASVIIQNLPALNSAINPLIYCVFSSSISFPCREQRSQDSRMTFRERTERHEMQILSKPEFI
# Tau fibril FP = tau fibrillization inhibition (FP). K18 P301L tau heparin fibrillization, Alexa594 FP, 6 h. Potency, µM (series often up to 57.7 µM), most hits filed as inhibitors. 280,000 tested, 0.39% active; also: nearly all actives have a fitted effect of over 55% in size
#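 Human tau K18 […] P301L fragment, 15 uM unlabeled plus 0.24 uM Alexa 594-labeled tau (final), with compound and 20 uM heparin in 100 mM sodium acetate pH 7; 6 hr at 37 C, then Alexa 594 FP read.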
# Numbers stand for hits; n = inactive; u = inconclusive; x = no result shown; [ ] = dose if it differs, or a comment. Unless noted, calls follow the shape of the dose curve; as a rule, active = well fitted curve in the direction sought with a large enough effect; inconclusive = small, poorly fitted or top-dose-only effect, or another doubt; inactive = no such curve, though single readings can be large; an effect the other way counts as inactive or inconclusive.
SMILES,Tau fibril ThT,ALDH1A1 inh,Tau fluor counter,HPGD block,NPSR antagonist,Tau fibril FP
Cc1nc(C)c(/C(O)=C/c2nc3ccc([N+](=O)[O-])cc3oc2=O)o1,u,0.4µM,n,x,n,n
COC(=O)N=Nc1c(O)n(Cc2ccccc2)c2ccccc12,u,x,n,x,n,n
O=S(=O)(NCc1ccc(F)cc1)c1ccc2[nH]c3c(c2c1)CCCCC3,n,x,16µM[quencher],x,x,n
O=C(Nn1c(-c2ccc(F)cc2)nc2ccccc2c1=O)C1CCCCC1,n,u,n,n,n,n
O=C(O)/C=C\C(=O)Nc1cccc(NC(=O)c2ccccc2)c1,u,u,n,x,n,n
Clc1ccccn1,x,n,x,n,x,x
O=C1CCCN1CCCN1C(=O)N[C@@H](Cc2ccccc2)C1=O,n,n,n,n,n,n
O=C(c1cc2sccc2n1Cc1ccccc1)N1CCCc2ccccc21,n,n,n,n,u,n
Cc1ccn2cc(CNC(=O)c3cccc(C(F)(F)F)c3)nc2c1,n,x,n,x,x,n
Cc1nc2nc(C)c(CCC(=O)N3CCOCC3)c(C)n2n1,n,n,n,n,u,n
CC(C)Oc1ccc(CNC(=O)C2CCN(Cc3cc4ccccc4n3Cc3ccccc3)CC2)cc1,n,x,n,x,x,n
CCCCC[C@H](O)/C=C/[C@@H]1[C@@H](C/C=C\CCCC(=O)O)[C@H](O)C[C@H]1O,n,n,n,n,x,n
O=C(O)CC(SCC(=O)Nc1ccccc1)C(=O)O (stereo not drawn),n,u,n,x,n,n
CCc1nnc(NC(=O)CSc2nnc(CNc3ccc(F)cc3)n2C2CCCCC2)s1,n,10µM,n,n,n,n
CCOC(=O)c1ccc(NC(=S)NCCc2ccccc2F)cc1,n,u,20µM[quencher],x,n,28µM
CCCn1c(CN2CCN(C(=O)OCC)CC2)nc2c1c(=O)n(C)c(=O)n2C,n,n,n,x,n,n
Cc1ccc(C)c(Cn2c(=O)n(Cc3ccccc3)c(=O)c3c(C)c(C)sc32)c1,n,x,n,x,x,n
O=C1NN(c2ccc(F)c(Cl)c2)C(=O)/C1=C\c1cccc(OC(=O)c2cccs2)c1,20µM,u,u,10µM,n,n
COc1ccc(CNC(=O)CCc2nc(-c3ccccc3F)no2)c(OC)c1,n,10µM,n,n,n,n
Cc1ccc(NC2=C(Cl)C(=O)c3ccccc3C2=O)cc1,2.2µM,n,u,x,n,u
O=c1[nH]ncc(N2CCCCC2)c1Cl,n,n,n,n,n,n
Cc1ccc(S(=O)(=O)N2CCN(S(=O)(=O)N3CCOCC3)CC2)cc1C,n,n,n,n,n,n
CN1C(=O)C(O)(CC(=O)/C=C/c2ccco2)c2cc(Br)ccc21 (stereo not drawn),u,24µM,n,x,n,n
COc1ccc(S(=O)(=O)N2CCCCC2)cc1NS(=O)(=O)c1cc(Cl)ccc1Cl,n,2.2µM,n,n,n,n
CN(C1=NS(=O)(=O)c2ccccc21)c1ccc(OC(=O)c2ccncc2)cc1,u,n,n,x,n,n
SMILES,Tau fibril ThT,ALDH1A1 inh,Tau fluor counter,HPGD block,NPSR antagonist,Tau fibril FP
O=C(c1ccc(-c2cccc(Cl)c2Cl)o1)N1CCOCC1,n,u,n,x,n,n
O=C(CNc1ccc(Br)cc1)c1ccccc1,n,20µM,n,n,n,n
COC(=O)CC1C(C)(C)C2(O)OC34CC2C(=O)[C@@]1(C)C3CC[C@]1(C)C4=CC(=O)OC1c1ccoc1 (stereo partly drawn),n,n,n,u,x,n
CCN(CC)c1ccc(C(=O)Nc2ccc3nc(N(CC)CC)cc(C)c3c2)cc1,3.5µM,x,14µM[quencher],x,x,n
CN(C)CC(O)COc1cc2ccccc2cc1C(=O)N1CCCCC1 (stereo not drawn),n,n,n,28µM,n,n
CCn1c(C)cc(/C=C2\NC(=O)N(CC(=O)Nc3ccc(F)cc3)C2=O)c1C,n,n,n,x,n,n
O=S1(=O)N=C(Nc2ccc(O)cc2)c2ccccc21,n,n,n,x,n,n
CC(=C1C(=O)c2ccccc2C1=O)N1CCN(Cc2ccccc2)CC1,u,10µM,n,n,n,n
Fc1ccc(NC(=S)NC2CCN(Cc3ccccc3)CC2)cc1,n,14µM,n,x,n,n
CCOC(=O)c1sc(/N=C/c2c(C)[nH]n(-c3ccccc3)c2=O)c(C#N)c1C,n,n,n,n,n,n
COc1ccc(Cn2nnnc2C(c2cccs2)N2CCSCC2)cc1 (stereo not drawn),n,n,n,n,n,n
